Test results taken from PubChem BioAssay (NCI).
The panel holds about 79,000 compounds, 15% with a hit somewhere; the sample as a whole holds those more often. Active and inactive are the calls of the source. Rule as the data show it: active = growth inhibition above about 70%; inactive = the rest.

How the values were obtained:
[1] = NCI Yeast Anticancer Drug Screen. Data for the rad50 strain (AID 155);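 also: 0% = growth of vehicle-only cultures of the same strain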; conditions: S. cerevisiae rad50 strain growth inhibition; at 50.0 µM; active compounds read high
Outline: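 A DNA repair-deficient yeast mutant serves as the test organism; compound-induced growth inhibition is calculated against vehicle-treated cells.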

[2] = NCI Yeast Anticancer Drug Screen. Data for the mec2-1 strain (AID 157); conditions: S. cerevisiae mec2-1 strain, at 50.0 µM, active compounds read high
Outline: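 Mutant yeast (mec2-1) grown with compound; growth inhibition relative to vehicle control reported.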

[3] = NCI Yeast Anticancer Drug Screen. Data for the sgs1 mgt1 strain (AID 161);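 also: 0% = growth of cultures given vehicle only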; conditions: S. cerevisiae sgs1 mgt1 strain, at 50.0 µM, active compounds read high
Outline: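 Percent growth inhibition was derived by comparing compound-exposed mutant yeast with vehicle-exposed cultures. The strain carries alterations in DNA damage repair.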

[4] = NCI Yeast Anticancer Drug Screen. Data for the cln2 rad14 strain (AID 165);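 also: 0% = growth equal to vehicle treated cultures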; conditions: S. cerevisiae cln2 rad14 strain, at 50.0 µM, active compounds read high
Outline: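 Readout is yeast growth inhibition versus vehicle-treated controls, using a strain with cln2 and rad14 alterations exposed to compound.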

[5] = NCI Yeast Anticancer Drug Screen. Data for the bub3 strain (AID 167); conditions: S. cerevisiae bub3 mutant strain, at 50.0 µM, active compounds read high
Outline: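 Inhibition values come from growth of compound-treated mutant yeast normalised to vehicle-treated controls.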

[6] = NCI Yeast Anticancer Drug Screen. Data for the mlh1 rad18 strain (AID 175); conditions: S. cerevisiae mlh1 rad18 strain growth inhibition; at 50.0 µM; active compounds read high
Outline: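 Genetically defined yeast (DNA repair-deficient) exposed to compounds; growth inhibition determined relative to vehicle.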

Measured: growth inhibition

NC(=O)c1ccc(=S)[nH]c1
inactive: [1] -8% | [2] -12.7% | [3] -7.55% | [4] -27.1% | [5] -6.1% | [6] 14.7%

O=C(NC/C=C/Br)NC1CCNc2ccccc21 (stereo unspecified)
inactive: [1] -14.2% | [2] -27.4% | [3] 22.1% | [4] 28.6% | [5] 20.2% | [6] 23%

CC(C)=NNC(=O)c1ccc(Cl)cc1
inactive: [1] -19.1% | [2] -25.1% | [3] -18.2% | [4] 17.1% | [5] -7.85% | [6] -32.1%

C(=C\C1OCCO1)/c1ccccc1
inactive: [1] 14.4% | [2] 0.45% | [3] 7.25% | [4] -2.4% | [5] 18.1% | [6] -3%

O=c1[nH]c2cc(Cl)ccc2nc1/C=C(\O)c1ccc(O)cc1
inactive: [1] 31% | [2] 2.25% | [3] 0.2% | [4] 7.05% | [5] -20% | [6] 13.7%

Fc1ccc2nncc(SCc3ccc(Cl)cc3)c2c1
inactive: [1] -4.1% | [2] 2.25% | [3] 4% | [4] -22.4% | [5] 4.85% | [6] -0.65%

O=C(Cc1ccc([N+](=O)[O-])c([N+](=O)[O-])c1CC(=O)C(=O)Nc1cc(Cl)ccc1Cl)C(=O)Nc1cc(Cl)ccc1Cl
inactive: [1] -16% | [2] -23.8% | [3] -14.8% | [4] 12.3% | [5] 25.1% | [6] -4.3%

C/C=C/C=C/C(=O)OCC
inactive: [1] 31.8% | [2] -2.25% | [3] -16.4% | [4] -2.4% | [5] 15.2% | [6] 14.3%

CSc1nc(NC2OC(COC(C)=O)C(OC(C)=O)C(OC(C)=O)C2OC(C)=O)c(N=C(C)C(C)=O)c(=O)n1C (stereo unspecified)
inactive: [1] 16.2% | [2] -7.75% | [3] -14.2% | [4] 9.7% | [5] 1.2% | [6] 6.95%

CCOC(=O)CC(=O)c1ccccc1SC
inactive: [1] 13.2% | [2] -1.55% | [3] -6.1% | [4] 4.4% | [5] -1.45% | [6] 17.4%

C=C[C@]1(C)C[C@@H](OC(=O)CO)[C@@]2(C)[C@H](C)CC[C@]3(CCC(=O)[C@H]32)[C@@H](C)[C@@H]1O
inactive: [1] -28.6% | [2] -23.3% | [3] 14.3% | [4] 30.2% | [5] -49.4% | [6] -2.15%

CNC(=O)OCc1nc(SSC(C)(C)C)n(C)c1COC(=O)NC
inactive: [1] 2.65% | [2] -1.5% | [3] 20.3% | [4] 1.9% | [5] 16.2% | [6] -9.4%

N#CCCNC=O
inactive: [1] -7.15% | [2] 0.4% | [3] -8.7% | [4] -7% | [5] 6.3% | [6] -4.95%

O=C1NC(=O)C(c2ccc3c(c2)OCO3)N1 (stereo unspecified)
inactive: [1] -3.25% | [2] -10.6% | [3] -6% | [4] -30.9% | [5] -23.3% | [6] 7.05%

C[n+]1ccc(CCC(=O)Nc2ccccc2)cc1
inactive: [1] 3.65% | [2] 24.3% | [3] -4.35% | [4] 0.3% | [5] 25.6% | [6] 3%

Cc1cc(Cl)ccc1C1OC(=O)c2c1ccc1ccccc21 (stereo unspecified)
inactive: [1] 16.9% | [2] 6.8% | [3] -6.25% | [4] 15.6% | [5] 7.5% | [6] 13.8%

O=C(Cc1ccccc1)NN1C(=O)/C(=C\c2cccc(O)c2)SC1=Nc1ccccc1
inactive: [1] -11% | [2] -18.9% | [3] -6% | [4] 5.9% | [5] -45.3% | [6] -16.9%

CCCCCCCCC1CO1 (stereo unspecified)
inactive: [1] 0.9% | [2] 3.55% | [3] -10.8% | [4] -19.5% | [5] -3.95% | [6] -6.85%

COC1(OC)C2(Cl)C(Cl)=C(Cl)C1(Cl)C1C=CC=CC12 (stereo unspecified)
inactive: [1] -19.9% | [2] -14.2% | [3] -14.3% | [4] 5.55% | [5] -18.6% | [6] -35.3%

Brc1ccc(C2NC(c3ccccc3)c3c(ccc4ccccc34)O2)cc1 (stereo unspecified)
active: [1] 90% | [2] 77.7% | [3] 90.9% | [6] 86.4%
inactive: [4] 61.2% | [5] 52.3%

c1ccc2c(c1)NCCOCCNc1ccccc1OCCNCCO2
inactive: [1] -1.5% | [2] 36.5% | [3] 14.1% | [4] -4.1% | [5] 30.1% | [6] 6.75%

O=C(O)COc1ccc(C2CCCCC2)cc1
inactive: [1] 5.1% | [2] 3.3% | [3] -7.65% | [4] 21.8% | [5] -4.9% | [6] -1.95%

Cc1nc(Cl)c(C)c(Cl)n1
inactive: [1] 13.4% | [2] -28.6% | [3] 1.4% | [4] 5.2% | [5] -5% | [6] 15.9%

N[C@H](C(=O)O)[C@H]1ON=C(Cl)[C@@H]1O
inactive: [1] 7.4% | [2] 4.55% | [3] 7.25% | [4] 16.6% | [5] 11.3% | [6] -2.15%

CCCCN(C=O)CCCC
inactive: [1] 20.7% | [2] 17.3% | [3] 17.4% | [4] 9.45% | [5] 4.75% | [6] 3.7%

C=CCC1=C2CCCCC2CCC1=O (stereo unspecified)
inactive: [1] -5.7% | [2] -27.8% | [3] -15.9% | [4] 3.3% | [5] -11% | [6] 4.95%

CC#Cc1c(O)c2c(c(O)c1C#CC)C(=O)c1ccccc1C2=O
inactive: [1] -1.3% | [2] -30% | [3] -25.4% | [4] -8.95% | [5] -3% | [6] -29.8%

c1ccc2c(c1)CNNC2
inactive: [1] 11.3% | [2] -4.4% | [3] -5.55% | [4] 11.3% | [5] 15.8% | [6] -8.1%

CCC1=CC(C=O)N(C(C)=O)c2ccccc21 (stereo unspecified)
inactive: [1] -2.85% | [2] 7.8% | [3] 7.2% | [4] 2.1% | [5] 1.95% | [6] -2.5%

CCOC(=O)C1C=CC(C)N(C(=O)OCC)N1C(=O)OCC (stereo unspecified)
inactive: [1] 0.35% | [2] 2.45% | [3] 7.5% | [4] -2.3% | [5] 49.9% | [6] -13.7%

COc1nc2cc(C)c(C)cc2n1C1OC(CO)C(O)C1O (stereo unspecified)
inactive: [1] -12.6% | [2] 16.4% | [3] 6.95% | [4] -8.3% | [5] -0.9% | [6] -7%

CC12CCC3C(CCC4CCCCC43C)C1CCC2CO (stereo unspecified)
inactive: [1] 21.8% | [2] 16.4% | [3] 17.8% | [4] -11.3% | [5] 23.2% | [6] 36.5%

COc1c2occc2c(N)c2ccc(=O)oc12
inactive: [1] -5.95% | [2] -4.4% | [3] -8.2% | [4] -14.5% | [5] -1.55% | [6] -9.95%

Cn1nnnc1/C(=C/c1ccccc1)C(=O)O
inactive: [1] 12.9% | [2] -0.15% | [3] 0.1% | [4] -18.9% | [5] 12.1% | [6] 12.2%

CCCCC1NNC(CCCC)NN1 (stereo unspecified)
inactive: [1] 2.8% | [2] -15.2% | [3] -18.8% | [4] -25.8% | [5] -6.3% | [6] -1.4%

CNC(=O)c1ccccc1CC1(O)CCCC1
inactive: [1] -9.85% | [2] -15.5% | [3] -0.5% | [4] 8.5% | [5] -9.75% | [6] -25.1%

COc1ccc(CCNC(=O)C(=O)c2c[nH]c3ccccc23)cc1OC
inactive: [1] 12.6% | [2] 18.8% | [3] 22.4% | [4] 14.3% | [5] 9.55% | [6] 25.2%

CCOC(=O)CC(C(=O)OCC)c1ccccc1 (stereo unspecified)
inactive: [1] -3.4% | [2] 10.2% | [3] -5.4% | [4] -6.35% | [5] 9.85% | [6] -19.4%

ClCC1COC(CCc2ccccc2)O1 (stereo unspecified)
inactive: [1] 18.4% | [2] -3.5% | [3] -10.9% | [4] 64.2% | [5] 3.1% | [6] 7.7%

Cc1ccc(S(=O)(=O)c2ccc(C)cc2C(=O)O)cc1
inactive: [1] -8.6% | [2] -19.3% | [3] -1.4% | [4] -9.8% | [5] -30.2% | [6] -22.4%

CCOC(CS(=O)(=O)CC(N)=O)OCC
inactive: [1] 6.3% | [2] 0.45% | [3] -3.75% | [4] -29.4% | [5] -11.8% | [6] 5.8%
